Peg3 promoter: Peg3 promoter-driven luciferase inhibitors, primary screen, cell-based, HeLa, luciferase luminescence; HeLa PEG-Prom luciferase reporter, overnight; inhibition, % at 20 µM; hit rate 1.7% among 360,000;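 active = inhibition of at least 50% at 20 µM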
KKLEB cytotox: cytotoxicity in KKLEB CF airway cells, primary screen, cytotoxicity control for CF NF-kB inhibitor project, cell-based, uHTS, fluorescence assay plates. KKLEB CF airway cells viability, ATPlite luminescence, overnight; active compounds read low; cells stimulated with P. aeruginosa culture filtrate. activity change (cytotoxicity), % at 5 µM. hit rate 0.36% among 360,000. AID 602141, 2011;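 active = corrected activity change at or below -50% at 5 µM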
LMP1 NFkB inh: EBV LMP1-driven NF-kappaB luciferase reporter inhibitors, primary screen, cell-based, luminescence, single point | LMP1-induced NF-kappaB luciferase reporter cells | inhibition, % at 12.5 µM | hit rate 0.69% among 350,000; in the data active = inhibition above about 41%
TRPM1 prom inh: inhibitors of MITF-dependent TRPM1 promoter reporter, primary screen, cell-based, SK-MEL-5, single point, luciferase; SK-MEL-5 TRPM1 promoter luciferase, 24 h; inhibition, % at 12.5 µM; hit rate 0.83% among 330,000; AID 488899, 2010;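 active = mean inhibition across replicates of 60% or more, whatever share of single replicates reaches that level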
CF NFkB inh: inhibitors of PAF-induced NF-kB signaling, primary screen, cell-based, GFP fluorescence, uHTS | KKLEB NF-kB-GFP reporter, GFP fluorescence overnight | AID 588850, 2011 | inhibition, % at 5 µM | hit rate 0.86% among 360,000;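 active = at least 50% inhibition at 5 µM, scaled per plate between neutral and stimulator controls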;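 also: PAF is a Pseudomonas aeruginosa culture filtrate used as stimulus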
HIF-2a inh: HIF-2a reporter inhibitors, primary screen, luminescence, 786-0 RCC cells; AID 624352, 2012; 786-0 RCC cells HIF-2a reporter, luciferase luminescence, overnight; hit rate 0.72% among 360,000; inhibition, % at 18.8 µM;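 active = inhibition of the luminescence signal of 40% or more relative to plate controls, in a single-dose primary screen at 18.75 µM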
A number is an active result; – = inactive; · = not tested or not shown. Sampled rows, rich in hits. Any-hit rate of the full collection: about 3%.

SMILES | Peg3 promoter | KKLEB cytotox | LMP1 NFkB inh | TRPM1 prom inh | CF NFkB inh | HIF-2a inh
C[C@@H]1O[C@H](C2CCCC2)Cc2[nH]c(=S)[nH]c(=O)c21 | · | · | · | · | · | –
O=C(COC(=O)c1ccc(O)cc1)NC1CCCCCCC1 | – | – | – | · | – | –
CCCCCCCCCCC[N+](C)(C)CC/C=C1/c2ccccc2Sc2ccc(Cl)cc21 | 108 | – | – | – | – | –
O=C1/C(=C/c2cccnc2)SC(=S)N1N1CCOCC1 | – | – | – | – | – | –
CN(C)Cc1c(OC(=O)c2ccc(N)cc2)ccc2ccccc12 | – | – | – | – | – | –
O=C(N/N=C/c1ccc([N+](=O)[O-])o1)c1ccccc1-n1cccc1 | – | – | – | 78 | – | –
CCCCn1c(N)c(N(CCC(C)C)C(=O)C2CCCO2)c(=O)[nH]c1=O (stereo not drawn) | – | – | – | – | – | –
COCOCCn1cc(CN2CCS(=O)(=O)N(Cc3ccc(-c4ccc(F)nc4)cc3)C(C)C2=O)nn1 (stereo not drawn) | – | – | – | · | – | –
CC(=O)Nc1nc(C)c(-c2csc(Nc3ccc(O)cc3)n2)s1 | – | – | 45.1 | – | 78.1 | –
CC(C)=CCC[C@H](C)C[C@@H]1Cc2[nH]c(=S)[nH]c(=O)c2[C@@H](c2ccc(F)cc2)O1 | · | · | · | · | · | –
Fc1cccc(NCCc2c[nH]c3ccccc23)n1 | – | – | – | · | – | –
C[C@@H]1COc2cccc(N3CCSCC3)c2S(=O)(=O)N1 | · | · | · | · | · | –
Cc1cc(C)nc(OC(C(=O)O)C(OCCc2ccccc2)(c2ccc(F)cc2)c2ccc(F)cc2)n1 (stereo not drawn) | – | – | – | – | – | –
COc1ccc(Nc2c3ccccc3nc3ccccc23)cc1 | 78 | – | – | – | – | –
COc1ccc(C(=O)N/N=C/c2c[nH]c3ccccc23)cc1 | – | – | – | – | – | –
O=C(NC1CCCCC1)N1CCNCC1 | – | – | – | – | – | –
O=C(c1ccc2c(c1)OCCO2)C1CCN(S(=O)(=O)c2ccc(F)cc2)CC1 | 55 | – | – | – | – | –
O=C(Nc1ccc(Oc2ccccc2)cc1)c1ccc2nc([C@@H]3O[C@H](CO)[C@H](O)[C@H](O)[C@H]3O)[nH]c2c1 | – | – | · | · | – | –
Cc1ccc(C(=O)c2c(C)oc3c2C(=O)C(=O)c2ccccc2-3)cc1 | 101 | – | 46 | – | 78 | –
CNC(=S)N1CCN(CCNC2=CC(=O)CC(C)(C)C2)CC1 | – | – | – | – | – | –
CC(=O)Nc1ccc(S(=O)(=O)N(C)c2ccccc2)cc1 | – | – | – | – | – | –
Cc1cc(/C=C2\Cc3ccccc3C2=O)c(C)n1-c1ccccc1 | – | – | 44 | – | – | 44
COc1ccc(CCn2c(C)cc(C(=O)CCl)c2C)cc1OC | 61 | – | – | – | – | –
CCN(CC(=O)NCc1ccc(F)cc1)CC(=O)Nc1ccc(Br)cc1F | – | – | – | – | – | –
O=C(Nc1ccc(Cl)c(Cl)c1)Nc1nccs1 | – | – | 66 | – | – | –
SMILES | Peg3 promoter | KKLEB cytotox | LMP1 NFkB inh | TRPM1 prom inh | CF NFkB inh | HIF-2a inh
CCc1nc(SCC(=O)c2ccc3c(c2)OCCO3)c2ccccc2n1 | – | – | 40.5 | – | – | –
c1ccc2c(c1)oc1c(Nc3ccc(CN4CCOCC4)cc3)ncnc12 | 78.8 | – | – | – | – | –
COc1ccc(C(OCC(O)CNCCc2ccc(S(N)(=O)=O)cc2)c2ccc(OC)cc2)cc1 (stereo not drawn) | – | – | – | – | – | –
COC(=O)c1ccc(/C=C/C(=O)OCC(=O)Nc2sccc2C(N)=O)cc1 | 89 | – | – | – | – | –
CCc1ccc(C(=O)Nc2nc(C)cs2)s1 | – | – | – | – | – | 55.8
CCOc1ccc(S(=O)(=O)N2CCC(C(=O)Nc3ccc(C)c(S(=O)(=O)N4CCOCC4)c3)CC2)cc1 | – | – | – | – | – | –
CCN(c1ccccc1)S(=O)(=O)c1cccc(C(=O)N(C)CC(=O)Nc2ccc(F)c(F)c2F)c1 | – | – | – | – | – | –
CCC(CCNC(=O)c1ccccc1)(CCNC(=O)c1ccccc1)[N+](=O)[O-] | – | – | – | – | – | –
